Reference: PubChem BioAssay AID1159580 (chemical genetic matrix, 2015)
Out of some 5,500 compounds screened, about 2,000 (36%) were called active. Roughly 18% stayed inconclusive and do not appear here. Rule as the data show it: active = normalized growth mostly below about 0.91 (no sharp cut-off); inconclusive = no clear call, values can overlap the other calls; inactive = mostly above about 0.92. This is one part of the list.

Assay: chemical genetic growth profiling, strain panel (AID 1159580);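 also: tested at 20 µM; growth read once vehicle control cultures reached saturation at 30 °C; 1 = growth at the plate median or of vehicle wells; lower values mean less growth of the strain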
Details: growth OD

Measured: normalized growth

CC(=O)Oc1c(C)cccc1C(=O)O
inactive: S. cerevisiae deletion strains, locus YJR043C, strain POL32, stronger effect = lower value 1 | S. cerevisiae deletion strains, locus YJR075W, strain HOC1, stronger effect = lower value 1.01 | S. cerevisiae deletion strains, locus YKL009W, strain mrt4, stronger effect = lower value 0.975 | S. cerevisiae deletion strains, locus YKL068W, stronger effect = lower value 0.995 | S. cerevisiae deletion strains, locus YKL085W, strain MDH1 (second series), stronger effect = lower value 1 | S. cerevisiae deletion strains, locus YKL085W, strain MDH1, stronger effect = lower value 1 | S. cerevisiae deletion strains, locus YKL160W, strain elf1, stronger effect = lower value 0.994 | S. cerevisiae deletion strains, locus YKL190W, strain CNB1, stronger effect = lower value 1.01 | S. cerevisiae deletion strains, locus YKR001C, strain vps1, stronger effect = lower value 1.02 | S. cerevisiae deletion strains, locus YKR026C, strain gcn3, stronger effect = lower value 0.986 | S. cerevisiae deletion strains, locus YKR091W, strain srl3, stronger effect = lower value 1.02 | S. cerevisiae deletion strains, locus YLL001W, strain dnm1, stronger effect = lower value 0.986 | S. cerevisiae deletion strains, locus YLL026W, stronger effect = lower value 1.01 | S. cerevisiae deletion strains, locus YLL041C, strain sdh2, stronger effect = lower value 0.991 | S. cerevisiae deletion strains, locus YLR027C, strain aat2, stronger effect = lower value 0.989 | S. cerevisiae deletion strains, locus YLR039C, strain RIC1, stronger effect = lower value 1 | S. cerevisiae deletion strains, locus YLR058C, strain SHM2, stronger effect = lower value 1.01 | S. cerevisiae deletion strains, locus YLR102C, strain apc9, stronger effect = lower value 1.01 | S. cerevisiae deletion strains, locus YLR221C, strain rsa3, stronger effect = lower value 1.02 | S. cerevisiae deletion strains, locus YLR258W, strain gsy2, stronger effect = lower value 0.999 | S. cerevisiae deletion strains, locus YLR262C, strain YPT6 (second series), stronger effect = lower value 1.03 | S. cerevisiae deletion strains, locus YLR262C, strain YPT6, stronger effect = lower value 1.05 | S. cerevisiae deletion strains, locus YLR268W, strain sec22, stronger effect = lower value 1.01 | S. cerevisiae deletion strains, locus YLR320W, strain mms22, stronger effect = lower value 1.03 | S. cerevisiae deletion strains, locus YLR330W, strain CHS5, stronger effect = lower value 1 | S. cerevisiae deletion strains, locus YLR342W, strain FKS1 (second series), stronger effect = lower value 1.02 | S. cerevisiae deletion strains, locus YLR342W, strain FKS1, stronger effect = lower value 1 | S. cerevisiae deletion strains, locus YLR357W, strain rsc2, stronger effect = lower value 1.04 | S. cerevisiae deletion strains, locus YLR370C, strain arc18, stronger effect = lower value 0.992 | S. cerevisiae deletion strains, locus YLR371W, strain rom2, stronger effect = lower value 1.01 | S. cerevisiae deletion strains, locus YLR384C, strain iki3, stronger effect = lower value 1.01 | S. cerevisiae deletion strains, locus YLR418C, strain cdc73, stronger effect = lower value 1.03 | S. cerevisiae deletion strains, locus YML016C, strain PPZ1, stronger effect = lower value 1.02 | S. cerevisiae deletion strains, locus YML032C, strain rad52, stronger effect = lower value 1.02 | S. cerevisiae deletion strains, locus YML120C, strain ndi1, stronger effect = lower value 1.02 | S. cerevisiae deletion strains, locus YML124C, strain tub3, stronger effect = lower value 1.01 | S. cerevisiae deletion strains, locus YMR058W, strain fet3, stronger effect = lower value 1.02 | S. cerevisiae deletion strains, locus YMR078C, strain ctf18, stronger effect = lower value 1.02 | S. cerevisiae deletion strains, locus YMR125W, strain sto1, stronger effect = lower value 1 | S. cerevisiae deletion strains, locus YMR129W, stronger effect = lower value 1.02 | S. cerevisiae deletion strains, locus YMR205C, strain PFK2, stronger effect = lower value 0.986 | S. cerevisiae deletion strains, locus YMR223W, strain ubp8, stronger effect = lower value 1.01 | S. cerevisiae deletion strains, locus YMR231W, strain pep5, stronger effect = lower value 1.01 | S. cerevisiae deletion strains, locus YMR263W, strain SAP30, stronger effect = lower value 1.01 | S. cerevisiae deletion strains, locus YMR307W, strain GAS1, stronger effect = lower value 1.05 | S. cerevisiae deletion strains, locus YNL067W, strain RPL9B, stronger effect = lower value 1.01 | S. cerevisiae deletion strains, locus YNL071W, strain lat1, stronger effect = lower value 1.02 | S. cerevisiae deletion strains, locus YNL128W, strain TEP1, stronger effect = lower value 1.01 | S. cerevisiae deletion strains, locus YNL153C, strain GIM3, stronger effect = lower value 1.01 | S. cerevisiae deletion strains, locus YNL209W, strain ssb2, stronger effect = lower value 1.01 | S. cerevisiae deletion strains, locus YNL233W, strain BNI4, stronger effect = lower value 1.01 | S. cerevisiae deletion strains, locus YNL248C, strain rpa49, stronger effect = lower value 1.01 | S. cerevisiae deletion strains, locus YNL250W, strain rad50, stronger effect = lower value 1.02 | S. cerevisiae deletion strains, locus YNL271C, strain bni1, stronger effect = lower value 1.01 | S. cerevisiae deletion strains, locus YNL298W, strain CLA4, stronger effect = lower value 0.987 | S. cerevisiae deletion strains, locus YNL307C, strain MCK1, stronger effect = lower value 1.02 | S. cerevisiae deletion strains, locus YNL322C, strain KRE1 (second series), stronger effect = lower value 1.01 | S. cerevisiae deletion strains, locus YNL322C, strain KRE1, stronger effect = lower value 1.01 | S. cerevisiae deletion strains, locus YNR049C, strain mso1, stronger effect = lower value 0.978 | S. cerevisiae deletion strains, locus YNR052C, strain pop2, stronger effect = lower value 1.01 | S. cerevisiae deletion strains, locus YOL006C, strain TOP1, stronger effect = lower value 1.02 | S. cerevisiae deletion strains, locus YOL012C, strain htz1 1.54 | S. cerevisiae deletion strains, locus YOL147C, strain pex11, stronger effect = lower value 1.01 | S. cerevisiae deletion strains, locus YOR001W, strain rrp6, stronger effect = lower value 1.01 | S. cerevisiae deletion strains, locus YOR061W, strain CKA2, stronger effect = lower value 1 | S. cerevisiae deletion strains, locus YOR069W, strain VPS5, stronger effect = lower value 1.01 | S. cerevisiae deletion strains, locus YOR070C, strain gyp1, stronger effect = lower value 0.99 | S. cerevisiae deletion strains, locus YOR080W, strain dia2, stronger effect = lower value 0.999 | S. cerevisiae deletion strains, locus YOR083W, strain WHI5, stronger effect = lower value 1.01 | S. cerevisiae deletion strains, locus YOR106W, strain vam3, stronger effect = lower value 1.01 | S. cerevisiae deletion strains, locus YOR136W, strain idh2, stronger effect = lower value 1.02 | S. cerevisiae deletion strains, locus YOR144C, strain elg1, stronger effect = lower value 1.02 | S. cerevisiae deletion strains, locus YOR184W, strain ser1, stronger effect = lower value 1.01 | S. cerevisiae deletion strains, locus YOR265W, strain rbl2, stronger effect = lower value 0.993 | S. cerevisiae deletion strains, locus YOR270C, strain vph1, stronger effect = lower value 1.06 | S. cerevisiae deletion strains, locus YOR290C, strain snf2, stronger effect = lower value 0.99 | S. cerevisiae deletion strains, locus YOR316C, strain cot1, stronger effect = lower value 1.02 | S. cerevisiae deletion strains, locus YPL051W, strain arl3, stronger effect = lower value 1 | S. cerevisiae deletion strains, locus YPL055C, strain LGE1, stronger effect = lower value 1.03 | S. cerevisiae deletion strains, locus YPL078C, strain atp4, stronger effect = lower value 1.02 | S. cerevisiae deletion strains, locus YPL106C, strain sse1, stronger effect = lower value 1.06 | S. cerevisiae deletion strains, locus YPL240C, strain hsp82, stronger effect = lower value 0.973 | S. cerevisiae deletion strains, locus YPL241C, strain CIN2, stronger effect = lower value 0.986 | S. cerevisiae deletion strains, locus YPR119W, strain clb2, stronger effect = lower value 1 | S. cerevisiae deletion strains, locus YPR141C, strain kar3, stronger effect = lower value 1 | S. cerevisiae deletion strains, locus YPR163C, strain tif3, stronger effect = lower value 1.01 | S. cerevisiae deletion strains, locus YPR167C, strain met16, stronger effect = lower value 1.01 | S. cerevisiae deletion strains, strain wtn01, stronger effect = lower value 1 | S. cerevisiae strains, strain wild type, stronger effect = lower value 0.993
